{"source": "the supplement of paper PMC8728848", "binders": {"B1": {"name": "PX9961X-pdi-531-24-531 (Parabacteroides distasonis) (protein)", "chain": "DLTEEIHSSVIAENYYNNAGEVMAAMMRPWGHFCGTMQVAQSPWSCNELSSDCAAWPQKGRHGYDNGDWIRLHRHQWIPTDGQVVDAWKKLFEGIGYANNFLTDTENIDFEALQVPMSKAQAQAEMRVYRAYCYWYVMDMFGTAPICEKIGEINPSSKSRAELFAWIEKELNESIPSLSESKTETYGRVSKWGAYALLARLYLNAEIYTGQARWDDCIAACDELAKGGFALDKKWNDTFRADNDKRSTEIIWSIVYDEVYAKGMGWYQRWLHYAHQTGWDLQSGPWNGLVTQPTFYDSFADNDLRKIEGFLIGKQYPRKVDENGNYYYDTTAEPLKGSEEYNGQDLVFVNYIKSMTEGEENSGARSIKYEIQPGTTGDMNNDWVMFRYSEVIYNKAEALMRKNGGKATQEVVDMINSVRQRSFKAEDWEKAKYTTATLTMDEFLAEKGREFAFEGIRRTDLVRFNKFVTTSWWDKTASNEPKRNIFPIPQRQLDANANLSPNEANSLF"}}, "test_in_all_cases": "glycan array binding signal (z-score within array); higher = stronger binding", "details_in_all_cases": "glycan notation: IUPAC condensed, linker removed", "key": {"[1]": {"molecular_target": "Fuc(a1-2)Gal(b1-3)[Fuc(a1-4)]GlcNAc(b1-2)Man(a1-3)[Fuc(a1-2)Gal(b1-3)[Fuc(a1-4)]GlcNAc(b1-2)Man(a1-3)]Man(b1-4)GlcNAc(b1-4)GlcNAc", "how_it_was_run": "(§1)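 Glycan array data were curated from 3228 arrays in the Consortium for Functional Glycomics database and kept only where the protein sequence was available. Glycan names were converted to IUPAC-condensed notation, and columns mapping to the same glycan were averaged. The binding signal is a within-array Z-score, averaged across arrays of the same protein sequence at different concentrations or buffers and across linkers. Negative Z-scores can be read as non-binding.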"}, "[2]": {"molecular_target": "Fuc(a1-2)Gal(b1-4)GlcNAc(b1-2)Man(a1-3)[Fuc(a1-2)Gal(b1-4)GlcNAc(b1-2)Man(a1-6)]Man(b1-4)GlcNAc(b1-4)GlcNAc", "how_it_was_run": "as §1"}, "[3]": {"molecular_target": "Fuc(a1-2)Gal(b1-4)GlcNAc(b1-2)Man(a1-3)[Fuc(a1-2)Gal(b1-4)GlcNAc(b1-2)Man(a1-6)]Man(b1-4)GlcNAc(b1-4)[Fuc(a1-6)]GlcNAc", "how_it_was_run": "as §1"}, "[4]": {"molecular_target": "Fuc(a1-2)Gal(b1-4)GlcNAc(b1-3)[Fuc(a1-2)Gal(b1-4)GlcNAc(b1-6)]GalNAc", "how_it_was_run": "as §1"}, "[5]": {"molecular_target": "Fuc(a1-2)Gal(b1-4)[Fuc(a1-3)]GlcNAc(b1-3)GalNAc", "how_it_was_run": "as §1"}, "[6]": {"molecular_target": "Fuc(a1-2)Gal6S(b1-3)GlcNAc", "how_it_was_run": "as §1"}, "[7]": {"molecular_target": "Fuc(a1-2)[Gal(a1-3)]Gal(b1-3)GalNAc(b1-3)Gal(a1-4)Gal(b1-4)Glc", "how_it_was_run": "as §1"}, "[8]": {"molecular_target": "Fuc(a1-2)[Gal(a1-3)]Gal(b1-4)GlcNAc(b1-2)Man", "how_it_was_run": "as §1"}, "[9]": {"molecular_target": "Fuc(a1-2)[GalNAc(a1-3)]Gal(b1-4)GlcNAc(b1-2)Man(a1-3)[Fuc(a1-2)[GalNAc(a1-3)]Gal(b1-4)GlcNAc(b1-2)Man(a1-6)]Man(b1-4)GlcNAc(b1-4)GlcNAc", "how_it_was_run": "as §1"}, "[10]": {"molecular_target": "Fuc(a1-3)[Gal3S(b1-4)]Glc", "how_it_was_run": "as §1"}, "[11]": {"molecular_target": "Fuc(a1-3)[Gal3S(b1-4)]GlcNAc6S", "how_it_was_run": "as §1"}, "[12]": {"molecular_target": "Gal(a1-3)Gal(b1-3)GlcNAc(b1-2)Man(a1-3)[Gal(a1-3)Gal(b1-3)GlcNAc(b1-2)Man(a1-6)]Man(b1-4)GlcNAc(b1-4)GlcNAc", "how_it_was_run": "as §1"}, "[13]": {"molecular_target": "Gal(a1-3)Gal(b1-4)GlcNAc(b1-2)Man(a1-3)[Gal(a1-3)Gal(b1-4)GlcNAc(b1-2)Man(a1-6)]Man(b1-4)GlcNAc(b1-4)GlcNAc", "how_it_was_run": "as §1"}, "[14]": {"molecular_target": "Gal(a1-3)[Gal(a1-4)]Gal(b1-4)GlcNAc", "how_it_was_run": "as §1"}, "[15]": {"molecular_target": "Gal(b1-3)GalNAc(a1-3)[Fuc(a1-2)]Gal(b1-4)Glc", "how_it_was_run": "as §1"}, "[16]": {"molecular_target": "Gal(b1-3)GlcNAc(b1-2)Man(a1-3)[Gal(b1-3)GlcNAc(b1-2)Man(a1-6)]Man(b1-4)GlcNAc(b1-4)GlcNAc", "how_it_was_run": "as §1"}, "[17]": {"molecular_target": "Gal(b1-3)GlcNAc(b1-3)Gal(b1-4)GlcNAc(b1-2)[Gal(b1-3)GlcNAc(b1-3)Gal(b1-4)GlcNAc(b1-6)]Man(a1-6)[Gal(b1-3)GlcNAc(b1-3)Gal(b1-4)GlcNAc(b1-2)Man(a1-3)]Man(b1-4)GlcNAc(b1-4)[Fuc(a1-6)]GlcNAc", "how_it_was_run": "as §1"}, "[18]": {"molecular_target": "Gal(b1-3)GlcNAc(b1-3)Gal(b1-4)GlcNAc(b1-3)Gal(b1-4)GlcNAc(b1-2)[Gal(b1-3)GlcNAc(b1-3)Gal(b1-4)GlcNAc(b1-3)Gal(b1-4)GlcNAc(b1-6)]Man(a1-6)[Gal(b1-3)GlcNAc(b1-3)Gal(b1-4)GlcNAc(b1-3)Gal(b1-4)GlcNAc(b1-2)Man(a1-3)]Man(b1-4)GlcNAc(b1-4)[Fuc(a1-6)]GlcNAc", "how_it_was_run": "as §1"}, "[19]": {"molecular_target": "Gal(b1-3)GlcNAc(b1-6)GalNAc", "how_it_was_run": "as §1"}, "[20]": {"molecular_target": "Gal(b1-3)[Fuc(a1-4)]GlcNAc(b1-3)Gal(b1-4)[Fuc(a1-3)]GlcNAc", "how_it_was_run": "as §1"}, "[21]": {"molecular_target": "Gal(b1-4)GlcNAc(b1-3)Gal(b1-4)GlcNAc(b1-2)[Gal(b1-4)GlcNAc(b1-3)Gal(b1-4)GlcNAc(b1-6)]Man(a1-6)[Gal(b1-4)GlcNAc(b1-3)Gal(b1-4)GlcNAc(b1-2)Man(a1-3)]Man(b1-4)GlcNAc(b1-4)GlcNAc", "how_it_was_run": "as §1"}}, "note": "This is one part of a sample in which the strongest signals are shown more often than they occur."}
{"binder": "B1", "values": [{"measurement": "glycan array binding signal (z-score)", "setting": "[1]", "value": 0.026}, {"measurement": "glycan array binding signal (z-score)", "setting": "[2]", "value": 1.28}, {"measurement": "glycan array binding signal (z-score)", "setting": "[3]", "value": -0.118}, {"measurement": "glycan array binding signal (z-score)", "setting": "[4]", "value": -0.351}, {"measurement": "glycan array binding signal (z-score)", "setting": "[5]", "value": 0.289}, {"measurement": "glycan array binding signal (z-score)", "setting": "[6]", "value": -0.189}, {"measurement": "glycan array binding signal (z-score)", "setting": "[7]", "value": -0.567}, {"measurement": "glycan array binding signal (z-score)", "setting": "[8]", "value": -0.156}, {"measurement": "glycan array binding signal (z-score)", "setting": "[9]", "value": 0.31}, {"measurement": "glycan array binding signal (z-score)", "setting": "[10]", "value": 0.374}, {"measurement": "glycan array binding signal (z-score)", "setting": "[11]", "value": -0.332}, {"measurement": "glycan array binding signal (z-score)", "setting": "[12]", "value": 3.82}, {"measurement": "glycan array binding signal (z-score)", "setting": "[13]", "value": 0.935}, {"measurement": "glycan array binding signal (z-score)", "setting": "[14]", "value": 7.26}, {"measurement": "glycan array binding signal (z-score)", "setting": "[15]", "value": 0.221}, {"measurement": "glycan array binding signal (z-score)", "setting": "[16]", "value": 4.29}, {"measurement": "glycan array binding signal (z-score)", "setting": "[17]", "value": 3.82}, {"measurement": "glycan array binding signal (z-score)", "setting": "[18]", "value": 7.05}, {"measurement": "glycan array binding signal (z-score)", "setting": "[19]", "value": 1.52}, {"measurement": "glycan array binding signal (z-score)", "setting": "[20]", "value": -0.466}, {"measurement": "glycan array binding signal (z-score)", "setting": "[21]", "value": 2.17}]}
